Reference: PubChem BioAssay
“And” between values parts separate entries of the source, which are not always exact repeats. Equal values may be shown once. Records with an inconclusive call do not appear. The source made the active and inactive calls. Unless noted, no rule for the calls is given here.

Legend:
[1] = circadian clock period modulators, cell-based, LOPAC library, luminescence reporter (AID 2774); conditions: circadian reporter cells, at 7 µM, actives lie on both sides;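 also: values are relative to mean of DMSO wells on each plate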
[2] = test system: Aerobactin synthetase IucA (Klebsiella pneumoniae, hypervirulent); experiment: IucA enzyme inhibition, biochemical, LOPAC library, absorbance readout (AID 1346212); conditions: IucA enzyme assay, absorbance (OD) readout; stronger effect = lower value;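 tested at 8 µM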;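 also: 100% = no compound wells and 0% = no enzyme wells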
[3] = test system: Hepatitis C virus NS3 helicase; experiment: HCV NS3 helicase inhibitors, primary screen, biochemical, fluorescence polarization, LOPAC1280 library (AID 687035; in the data active = inhibition above about 37%); conditions: Purified HCV NS3 helicase, Cy5-dT15 ssDNA binding fluorescence polarization; stronger effect = higher value; concentration not given here
[4] = Cy5 fluorescence quenching or enhancement artefacts, artefact control for HCV NS3 helicase inhibitor project, biochemical, LOPAC1280 (AID 687037); conditions: Cy5-DNA-NS3h complex fluorescence interference counterscreen
[5] = sensitizers of A549 cells to miR-34 induction, primary screen, imaging, A549 dox-inducible miR-34, nuclei and caspase counts (AID 1347080;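 active = compounds whose cell count with miR-34 switched on is under 0.7 times the count with it off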); conditions: A549 miR-34 inducible, Hoechst nuclei count, 48 h
[6] = viability rescue of complex I mutant cybrids, primary screen, cell-based, galactose medium, ATP luminescence (AID 1645843;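 active = z-score of at least 1.8 in each of two replicates, scored against plate mean and spread of sample wells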;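 also: positive z means more ATP and so rescue of galactose-driven cybrid death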); conditions: complex I mutant cybrid cells, 72 h, stronger effect = higher value
[7] = growth inhibition of DIPG glioma cells, dose response, cell-based, SU-DIPG-XVII, MIPE5.0, CellTiter-Glo, qHTS (AID 1347060; cut-off not given, nearly all actives have AC50 up to about 26 µM); conditions: SU-DIPG-XVII viability, CellTiter-Glo ATP luminescence
[8] = growth inhibition of DIPG glioma cells, dose response, cell-based, SU-DIPG-XIII, MIPE4.0, CellTiter-Glo, qHTS (AID 1347061; cut-off not given, nearly all actives have AC50 up to about 37 µM;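 also: cells exposed to compound for 48 hours before readout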); conditions: SU-DIPG-XIII viability, CellTiter-Glo ATP luminescence
[9] = growth inhibition of DIPG glioma cells, dose response, cell-based, JHH-DIPG-1, MIPE4.0, CellTiter-Glo, qHTS (AID 1347062; cut-off not given, nearly all actives have AC50 up to about 27 µM); conditions: JHH-DIPG-1 viability, CellTiter-Glo ATP luminescence
[10] = growth inhibition of DIPG glioma cells, dose response, cell-based, SU-DIPG-IV, MIPE4.0, CellTiter-Glo, qHTS (AID 1347063; cut-off not given, nearly all actives have AC50 up to about 30 µM;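 also: compound exposure lasted 48 hours before the viability readout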); conditions: SU-DIPG-IV viability, CellTiter-Glo ATP luminescence
[11] = growth inhibition of DIPG glioma cells, dose response, cell-based, SU-DIPG-XIII, MIPE5.0, CellTiter-Glo, qHTS (AID 1347064; cut-off not given, nearly all actives have AC50 up to about 23 µM); conditions: SU-DIPG-XIII viability, CellTiter-Glo ATP luminescence
[12] = SU-DIPG-VI glioma cell viability, MIPE4.0 library, CellTiter-Glo luminescence, qHTS (AID 1347066; cut-off not given, nearly all actives have AC50 up to about 30 µM;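 also: cells exposed to compound for 48 hours before readout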); conditions: CellTiter-Glo ATP luminescence
[13] = JHH-DIPG-1 glioma cell viability, MIPE5.0 library, CellTiter-Glo luminescence, qHTS (AID 1347067; cut-off not given, nearly all actives have AC50 up to about 26 µM;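 also: cells exposed to compound for 48 hours before readout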); conditions: JHH-DIPG-1 glioma viability, CellTiter-Glo ATP luminescence
[14] = SU-DIPG-XXV glioma cell viability, MIPE5.0 library, qHTS (AID 1347068; cut-off not given, nearly all actives have IC50 up to about 30 µM)
[15] = LFS_MB_P medulloblastoma growth inhibition, cell-based, chromothripsis tumors, cisplatin or BGB combos (AID 1671449; in the data active = inhibition above about 80%;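 also: cells exposed for 96 hours; 0% = vehicle DMSO and 100% = killing by high DMSO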); conditions: LFS_MB_P medulloblastoma cells
[16] = HDN33 neuroblastoma growth inhibition, cell-based, chromothripsis tumors, cisplatin or BGB combos (AID 1671450; in the data active = inhibition above about 80%;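 also: cells exposed to compound for four days; 0% = vehicle DMSO and 100% = cell killing by high DMSO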); conditions: HDN33 neuroblastoma cells, stronger effect = higher value
[17] = ICB984 medulloblastoma cell growth inhibition, synergistic combos for chromothripsis tumors, cisplatin or BGB combos (AID 1671451); conditions: ICB984 medulloblastoma cells, drug combinations, stronger effect = higher value;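 also: cells exposed for 96 hours before readout; 0% = vehicle DMSO and 100% = killing by high DMSO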
[18] = LFS_MB_1R medulloblastoma cell growth inhibition, synergistic combos for chromothripsis tumors, cisplatin or BGB combos (AID 1671452; in the data active = inhibition above about 80%;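 also: cells exposed for 96 hours before readout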); conditions: LFS_MB_1R medulloblastoma cells, stronger effect = higher value
[19] = HTB85 osteosarcoma cell growth inhibition, synergistic combos for chromothripsis tumors, BGB or cisplatin IC20 combos (AID 1671453; in the data active = inhibition above about 80%;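 also: cells exposed for 96 hours before readout; 0% = vehicle DMSO and 100% = high DMSO killing control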); conditions: HTB85 osteosarcoma cells, drug combinations, stronger effect = higher value
[20] = CRL2098 osteosarcoma cell growth inhibition, synergistic combos for chromothripsis tumors, BGB or cisplatin IC20 combos (AID 1671454; in the data active = inhibition above about 80%;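 also: cells exposed for 96 h before readout; 0% = vehicle DMSO and 100% = killing by high DMSO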); conditions: CRL2098 osteosarcoma cells, drug combinations, stronger effect = higher value
[21] = HD-MB03 medulloblastoma cell growth inhibition, synergistic combos for chromothripsis tumors, BGB or cisplatin IC20 combos (AID 1671455; in the data active = inhibition above about 83%;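 also: 0% = vehicle DMSO and 100% = high DMSO as cytotoxic control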); conditions: HD-MB03 medulloblastoma cells, stronger effect = higher value
[22] = UWB1.289 ovarian carcinoma cell growth inhibition, synergistic combos for chromothripsis tumors, BGB or cisplatin combos (AID 1671456; in the data active = inhibition above about 80%;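 also: cells exposed to compound for four days; 0% = vehicle DMSO and 100% = killing by high DMSO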); conditions: UWB1.289 ovarian carcinoma cells, stronger effect = higher value
[23] = LFS_MB_2R medulloblastoma cell growth inhibition, synergistic combos for chromothripsis tumors, cisplatin combos (AID 1671457; in the data active = inhibition above about 80%;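 also: cells exposed to compound for four days before readout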); conditions: LFS_MB_2R medulloblastoma cells, stronger effect = higher value
[24] = MDA-MB-436 breast carcinoma cell growth inhibition, synergistic combos for chromothripsis tumors, BGB or cisplatin combos (AID 1671458); conditions: MDA-MB-436 breast carcinoma growth inhibition, drug combinations, stronger effect = higher value;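 also: cells exposed for 96 hours; 0% = vehicle DMSO and 100% = killing by high DMSO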
[25] = UWB1.289_BRCA1 ovarian cancer growth, cell-based, BGB or cisplatin combinations (AID 1671459; in the data active = inhibition above about 80%); conditions: UWB1.289 BRCA1 ovarian carcinoma, drug combinations, stronger effect = higher value
[26] = human astrocyte viability loss, single and combined drugs, cytotoxicity control for chromothriptic childhood tumor combination screen, cell-based, BGB or cisplatin IC20 combos (AID 1671460; in the data active = inhibition above about 80%;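 also: cells exposed to compounds for 96 hours before viability readout; 0% = vehicle and 100% = killing control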); conditions: Human astrocytes, drug combinations, stronger effect = higher value
[27] = growth inhibition of BT084 medulloblastoma cells, cell-based, ICGC_MB145, cisplatin and BGB IC40 combos (AID 1671461; in the data active = inhibition above about 80%;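 also: cells exposed to drugs for 96 hours; 0% = vehicle DMSO and 100% = high DMSO full killing control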); conditions: drug combinations, stronger effect = higher value
[28] = growth inhibition of RCMB18 medulloblastoma cells, cell-based, cisplatin and BGB IC40 combos (AID 1671462; in the data active = inhibition above about 80%;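 also: cells exposed to compound for four days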); conditions: stronger effect = higher value
[29] = growth inhibition of CRL1545 osteosarcoma cells, cell-based, cisplatin and BGB IC20 combos (AID 1671464; in the data active = inhibition above about 80%;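 also: cells exposed to compound for 96 hours before readout; 0% = vehicle DMSO and 100% = high DMSO killing control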); conditions: stronger effect = higher value
[30] = measured here: combination with BGB IC40, at 0.05 µM
[31] = measured here: with BGB IC20 combination, at 0.5 µM
[32] = measured here: with cisplatin IC20 combination, at 0.5 µM
[33] = measured here: combination with cisplatin, at 0.5 µM
[34] = measured here: combination with cisplatin, at 5 µM

SMILES: N[C@@H](Cn1ccc(=O)[nH]c1=O)C(=O)O
- period change [1]: 0.095 h (inactive)
- remaining activity [2]: 122% (inactive)

SMILES: CCCN1CCC[C@@H](c2cccc(C#N)c2)C1
- period change [1]: -0.025 h (inactive)
- remaining activity [2]: 122% (inactive)

SMILES: O=P(O)(O)C(Cl)(Cl)P(=O)(O)O
- period change [1]: -0.115 h (inactive)
- inhibition [3]: -2% (inactive)
- fluorescence ratio (interference) [4]: 1 (inactive)
- remaining activity [2]: 94.8% (inactive)
- fold change ([5]; stronger effect = lower value): 0.966 (inactive) and 0.892 (inactive)
- fold change ([5]; measured here: relative caspase fold change +Dox/-Dox): 1.44 and 0.98
- cell count ([5]; measured here: total cells with miR-34 induction, stronger effect = lower value): 9450 and 9630
- cell count ([5]; measured here: total cells without miR-34 induction): 9790 and 10800
- z-score [6]: 1.8 (inactive) and 0.645 (inactive)

SMILES: C=CCN1CCc2cccc3c2[C@H]1Cc1ccc(O)c(O)c1-3
- period change [1]: 0.185 h (inactive)
- inhibition [3]: -3% (inactive)
- fluorescence ratio (interference) [4]: 1.1 (inactive)
- remaining activity [2]: 110% (inactive)

SMILES: CCN(CCCl)Cc1ccccc1Br
- period change [1]: -0.02 h (inactive)
- inhibition [3]: -2% (inactive)
- fluorescence ratio (interference) [4]: 1 (inactive)
- remaining activity [2]: 111% (inactive)

SMILES: CCc1c(C(=O)OC)ncc2[nH]c3cc(OC)c(OC)cc3c12
- period change [1]: 0.185 h (inactive)
- remaining activity [2]: 93% (inactive)

SMILES: O=[N+]([O-])c1ccc(O[C@@H]2O[C@H](CO)[C@@H](O)[C@H](O)[C@H]2F)c([N+](=O)[O-])c1
- period change [1]: -0.07 h (inactive)
- remaining activity [2]: 96.8% (inactive)

SMILES: COc1ccc2c3c1O[C@H]1C(=O)CC[C@@]4(O)C(C2)N(CC2CC2)CCC314 (stereo not given in full)
- period change [1]: -0.115 h (inactive)
- remaining activity [2]: 120% (inactive)

SMILES: NCC#Cc1ccccc1
- period change [1]: 0.045 h (inactive)
- remaining activity [2]: 96.6% (inactive)

SMILES: CN(C)NC(=O)CCC(=O)O
- outcome [7]: inactive
- outcome [8]: inactive
- outcome [9]: inactive
- outcome [10]: inactive
- outcome [11]: inactive
- outcome [12]: inactive
- outcome [13]: inactive
- outcome [14]: inactive
- inhibition ([15]; at 0.5 µM, stronger effect = higher value): -0.95% (inactive)
- inhibition ([15]; measured here: combination with BGB IC20, at 0.005 µM): -31%
- inhibition ([15]; measured here: combination with BGB IC40, at 0.005 µM): -30.2%
- inhibition [15, 30]: -24.7%
- inhibition ([15]; measured here: combination with cisplatin, at 0.5 µM, stronger effect = higher value): 2.21%
- inhibition ([15]; measured here: combination with cisplatin, at 5 µM, stronger effect = higher value): -34.9%
- inhibition ([16]; BGB combo, at 5 µM): -23.5%
- inhibition ([16]; at 0.5 µM): -21.4% (inactive)
- inhibition ([16]; cisplatin combo, at 5 µM): -14%
- inhibition [16, 31]: -37.1%
- inhibition [16, 32]: -10.8%
- inhibition ([16]; single agent, at 5 µM): -11.1%
- inhibition ([17]; BGB IC20 combo, at 0.005 µM): -38.4%
- inhibition ([17]; BGB IC40 combo, at 0.005 µM): -26.9%
- inhibition ([17]; BGB IC40 combo, at 0.05 µM): -23.3%
- inhibition ([17]; at 0.5 µM): -22.7% (inactive)
- inhibition ([17]; cisplatin combo, at 0.05 µM): -27.8%
- inhibition ([17]; cisplatin combo, at 0.5 µM): -26.2%
- inhibition ([17]; cisplatin combo, at 5 µM): -3.89%
- inhibition ([17]; measured here: 5 uM single agent, at 5 µM): -1.92%
- inhibition ([18]; at 0.5 µM): -2.69% (inactive)
- inhibition [18, 30]: -23.8%
- inhibition [18, 33]: 18.7%
- inhibition [18, 34]: -7.99%
- inhibition ([19]; at 0.5 µM): -8.01% (inactive)
- inhibition ([19]; measured here: with BGB IC20, at 0.5 µM): -17.1%
- inhibition ([19]; measured here: with BGB IC20, at 5 µM): -18.2%
- inhibition ([19]; measured here: with cisplatin IC20, at 0.5 µM): 10.6%
- inhibition ([19]; measured here: with cisplatin IC20, at 5 µM): -1.55%
- inhibition ([19]; single agent, at 5 µM): -16.5%
- inhibition ([20]; at 0.5 µM): -47.3% (inactive)
- inhibition ([20]; measured here: combination with BGB at IC20, at 0.5 µM): -35.5%
- inhibition ([20]; measured here: combination with cisplatin at IC20, at 0.5 µM): -70.4%
- inhibition ([21]; at 0.5 µM): -8.93% (inactive)
- inhibition ([21]; measured here: combo with BGB at IC20, at 0.5 µM): -16.7%
- inhibition ([21]; measured here: combo with cisplatin at IC20, at 0.5 µM): -5.27%
- inhibition ([22]; at 0.5 µM): -6.42% (inactive)
- inhibition ([22]; measured here: inhibition with BGB combination, at 0.05 µM): -16.9%
- inhibition ([22]; measured here: inhibition with cisplatin combination, at 0.05 µM): -15.9%
- inhibition ([23]; at 0.5 µM): -22.3% (inactive)
- inhibition [23, 33]: -20.6%
- inhibition [23, 34]: -15.1%
- inhibition ([24]; at 0.5 µM): -23% (inactive)
- inhibition ([24]; measured here: BGB combination, at 0.5 µM): -22.6%
- inhibition ([24]; measured here: BGB combination, at 5 µM): -35.6%
- inhibition ([24]; measured here: cisplatin combination, at 0.5 µM): -26.7%
- inhibition ([24]; measured here: cisplatin combination, at 5 µM): -43.4%
- inhibition ([25]; BGB combination, concentration series, at 5 µM): -16%
- inhibition ([25]; at 0.5 µM): -15.1% (inactive)
- inhibition ([25]; cisplatin combination, concentration series, at 5 µM): -31.4%
- inhibition ([26]; at 0.5 µM): -16.7% (inactive)
- inhibition ([26]; measured here: combo with BGB IC20, at 0.5 µM): -24.5%
- inhibition ([26]; measured here: combo with cisplatin IC20, at 0.5 µM): -4.55%
- inhibition ([27]; at 0.5 µM): -3.48% (inactive)
- inhibition ([27]; cisplatin combination, at 0.5 µM): -21.4%
- inhibition ([27]; cisplatin combination, at 5 µM): -13.9%
- inhibition ([27]; measured here: BGB IC40 combination 0.05 uM, at 0.05 µM): -20.2%
- inhibition ([27]; single agent, at 5 µM): -16.7%
- inhibition ([28]; at 0.5 µM): -11.5% (inactive)
- inhibition ([28]; cisplatin combo, at 5 µM): 1.98%
- inhibition ([28]; measured here: BGB IC40 combination, at 0.05 µM): -3.93%
- inhibition [28, 33]: 15.6%
- inhibition ([28]; single agent, at 5 µM): -10.2%
- inhibition ([29]; at 0.5 µM): -22.5% (inactive)
- inhibition [29, 31]: -20%
- inhibition [29, 32]: -25.8%
- inhibition ([29]; single agent, at 0.05 µM): -6.7%
- inhibition ([29]; single agent, at 5 µM): -28%
